Here are results for eleven compounds from PubChem BioAssay (NCI).

Test systems include NCI-H23 lung; NCI-H226 lung; NCI-H322M lung; HOP-62 NSCLC; NCI-H460 lung; HOP-92 NSCLC; NCI-H522 lung; A549/ATCC NSCLC; 786-0 renal; DU-145 prostate; K-562 leukemia; MALME-3M melanoma; MDA-MB-231 breast; RXF 393 renal; SF-268 CNS; SF-295 CNS; SF-539 CNS; UACC-257 melanoma; M14 melanoma.
Assay in all cases: NCI-60 one-dose screen, 48 h (100 = growth as untreated, 0 = no growth, -100 = all killed)
Common to all, as to details: 10 µM unless noted

Molecules are shown by their SMILES. The panel holds about 83,000 compounds, 20% with a hit somewhere; the sample as a whole holds those more often.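 Note: values are percent growth. 100 is the growth of untreated cells, values between 100 and 0 indicate rising inhibition; between -100 and 0 indicates cell death.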 Values without a mark were called inactive. The source made the active and inactive calls. Rule for the calls: active = growth percent below 10; inactive = the rest.

Turning to `COc1ccc(C(=O)/C=C/C23c4ccccc4C(c4ccccc42)C2C(=O)NC(=O)C23)cc1` (centres undefined), the growth with NCI-H23 lung was 88.1%; with NCI-H226 lung, 99.7%; with NCI-H322M lung, 92.4%; in the experiment on HOP-62 NSCLC, 96.4%; in the experiment with NCI-H460 lung, 96.2%; in the experiment with HOP-92 NSCLC, 103%. The growth was 87% in the experiment on NCI-H522 lung; 90.7% with A549/ATCC NSCLC; 103% in the experiment on 786-0 renal; 97.4% in the experiment on DU-145 prostate; 86.3% in the experiment on K-562 leukemia; 98% in the experiment with MALME-3M melanoma. Besides, the growth in the experiment with MDA-MB-231 breast is 94.9%; in the experiment with RXF 393 renal, 95.9%; in the experiment on SF-268 CNS it was 90.5%; with SF-295 CNS it was 106%; in the experiment with SF-539 CNS, 89.9%; in the experiment on UACC-257 melanoma it was 89.4%. In addition, the growth with M14 melanoma was 105%.
In the case of `COc1cc2nc(Nc3ccc(F)cc3)nc(N)c2cc1OC`, the growth with NCI-H23 lung is 95.1%; in the experiment on NCI-H226 lung, 81.7%; in the experiment with NCI-H322M lung, 95.4%; in the experiment on HOP-62 NSCLC, 112%; in the experiment on NCI-H460 lung, 99.5%; with HOP-92 NSCLC, 63.9%. Further, the growth was 92% in the experiment on NCI-H522 lung; 92.6% in the experiment with A549/ATCC NSCLC; 87.1% in the experiment on 786-0 renal; 93.5% with DU-145 prostate; 77.8% in the experiment on K-562 leukemia; 105% in the experiment with MALME-3M melanoma. The growth in the experiment on MDA-MB-231 breast was 81.7%; in the experiment with RXF 393 renal, 54.5%; in the experiment with SF-268 CNS, 90%; with SF-295 CNS it was -2.33% (active); in the experiment on SF-539 CNS, 95.5%; with UACC-257 melanoma it was 102%. For the same compound, in the experiment on M14 melanoma, the growth is 107%.
For the compound `CSc1ccc(Cl)c(C(=O)Nc2sccc2C(N)=O)c1`, the growth with NCI-H23 lung was 97.9%; in the experiment with NCI-H226 lung, 79.9%; with NCI-H322M lung, 124%; in the experiment with HOP-62 NSCLC it was 107%; in the experiment with NCI-H460 lung, 101%; in the experiment with HOP-92 NSCLC, 75.6%. Moreover, the growth in the experiment with NCI-H522 lung was 92.2%; in the experiment on A549/ATCC NSCLC it was 85.6%; with 786-0 renal it was 94.2%; in the experiment on DU-145 prostate, 102%; in the experiment with K-562 leukemia, 110%; in the experiment with MALME-3M melanoma, 141%. Moreover, the growth was 99% in the experiment on MDA-MB-231 breast; 60.2% with RXF 393 renal; 93.7% in the experiment with SF-268 CNS; 123% in the experiment with SF-295 CNS; 99.8% in the experiment with SF-539 CNS; 104% in the experiment with UACC-257 melanoma. For the same compound, the growth in the experiment on M14 melanoma was 123%.
For `CCOC(=O)C1C(=O)C=C(c2cnccn2)CC1c1ccc(OC)c(OC)c1` (centres undefined), the growth with NCI-H23 lung is 95.6%; in the experiment on NCI-H226 lung, 96.1%; in the experiment with NCI-H322M lung, 103%; with HOP-62 NSCLC it was 88.3%; in the experiment on NCI-H460 lung, 114%; in the experiment on HOP-92 NSCLC it was 58.2%. Also, the growth in the experiment with NCI-H522 lung was 73.3%; with A549/ATCC NSCLC it was 86.6%; with 786-0 renal, 83.7%; in the experiment with DU-145 prostate, 105%; in the experiment on K-562 leukemia it was 81.3%; in the experiment on MALME-3M melanoma it was 100%. Further, the growth in the experiment on MDA-MB-231 breast is 110%; in the experiment on RXF 393 renal, 114%; in the experiment on SF-268 CNS, 102%; in the experiment on SF-295 CNS, 95.1%; in the experiment with SF-539 CNS, 95.7%; in the experiment with UACC-257 melanoma, 81.8%. The growth in the experiment on M14 melanoma was 85.5%.
Consider `Cl.[Pt].[c-]1ccccc1-c1ccccn1.c1ccc(P(c2ccccc2)C([PH+](c2ccccc2)c2ccccc2)[PH+](c2ccccc2)c2ccccc2)cc1`, for which the growth was 5.59% (active) in the experiment with NCI-H23 lung; 7.37% (active) with NCI-H226 lung; 12.5% with NCI-H322M lung; 25.1% in the experiment with HOP-62 NSCLC; 5.2% (active) in the experiment with NCI-H460 lung; -17% (active) in the experiment on HOP-92 NSCLC. For the same compound, the growth in the experiment on NCI-H522 lung is 9.94% (active); in the experiment on A549/ATCC NSCLC, 14.6%; in the experiment on 786-0 renal, 22.8%; in the experiment on DU-145 prostate it was 24.1%; with K-562 leukemia, 11%; with MALME-3M melanoma, -9.83% (active). Besides, the growth in the experiment on MDA-MB-231 breast was -8.43% (active); in the experiment on RXF 393 renal, 11.3%; in the experiment on SF-268 CNS, 27.6%; in the experiment on SF-295 CNS, 7.09% (active); with SF-539 CNS it was 8.54% (active); in the experiment with UACC-257 melanoma, 15.5%. Also, the growth in the experiment on M14 melanoma was 19.2%.
In the case of `O=C1N/C(=N/O)S/C1=C/c1cn(-c2ccccc2)nc1-c1ccccc1`, the growth is 88.1% in the experiment on NCI-H23 lung; 91.9% with NCI-H226 lung; 87.3% with NCI-H322M lung; 98% in the experiment on HOP-62 NSCLC; 104% with NCI-H460 lung; 107% with HOP-92 NSCLC. Also, the growth in the experiment on NCI-H522 lung was 95.6%; with A549/ATCC NSCLC it was 93.6%; in the experiment with 786-0 renal, 83.7%; in the experiment with DU-145 prostate, 102%; in the experiment on K-562 leukemia, 94.2%; in the experiment with MALME-3M melanoma, 141%. In addition, the growth in the experiment with MDA-MB-231 breast was 85.8%; in the experiment on RXF 393 renal it was 95.6%; in the experiment with SF-268 CNS, 97.7%; in the experiment with SF-295 CNS it was 107%; with SF-539 CNS, 110%; in the experiment on UACC-257 melanoma it was 113%. Also, the growth with M14 melanoma was 105%.
On to `CC(=O)OCCc1ccccc1`, for which the growth with NCI-H23 lung is 86.9%; with NCI-H226 lung, 108%; in the experiment with NCI-H322M lung, 103%; with HOP-62 NSCLC it was 78.1%; in the experiment with NCI-H460 lung it was 110%; in the experiment with HOP-92 NSCLC, 85.7%. Also, the growth in the experiment with NCI-H522 lung is 84.7%; in the experiment on A549/ATCC NSCLC it was 107%; with 786-0 renal, 91.8%; with DU-145 prostate, 134%; in the experiment on K-562 leukemia, 79.2%; in the experiment on MALME-3M melanoma it was 87.8%. The growth in the experiment on MDA-MB-231 breast was 110%; in the experiment with RXF 393 renal, 107%; with SF-268 CNS it was 128%; in the experiment with SF-295 CNS it was 101%; with SF-539 CNS, 103%; in the experiment with UACC-257 melanoma it was 100%. Moreover, the growth in the experiment with M14 melanoma is 78.6%.
With `CCCCCCCC/C=C/CCCCCCCC1=NCC[N+]1(CCO)CCO`, the growth was 67.9% in the experiment with NCI-H23 lung; 71.1% in the experiment with NCI-H226 lung; 83.8% in the experiment on NCI-H322M lung; 74.8% with HOP-62 NSCLC; 42.7% in the experiment with NCI-H460 lung; 46.4% in the experiment on HOP-92 NSCLC. The growth in the experiment on NCI-H522 lung is 29%; in the experiment with A549/ATCC NSCLC it was 81.9%; with 786-0 renal, 72.3%; in the experiment with DU-145 prostate, 78.9%; in the experiment on K-562 leukemia it was 32.7%; with MALME-3M melanoma, 96.2%. Further, the growth was 56.6% in the experiment with MDA-MB-231 breast; 50.1% with RXF 393 renal; 75.2% in the experiment on SF-268 CNS; 79.6% in the experiment with SF-295 CNS; 90.3% with SF-539 CNS; 104% in the experiment on UACC-257 melanoma. Also, the growth with M14 melanoma was 71.4%.
For `CN1CCN(C(=O)[C@@]2(C)CC[C@]3(C)CC[C@]4(C)C(=CC[C@@H]5[C@@]6(C)C/C(=C/c7ccncc7)C(=O)C(C)(C)[C@@H]6CC[C@]54C)[C@@H]3C2)CC1`, the growth in the experiment on NCI-H23 lung was 59.3%; in the experiment with NCI-H226 lung it was 88.6%; with NCI-H322M lung, 79.7%; in the experiment with HOP-62 NSCLC, 68.4%; with NCI-H460 lung, 24.4%; in the experiment with HOP-92 NSCLC, 34.3%. Also, the growth in the experiment on NCI-H522 lung is 69%; in the experiment on A549/ATCC NSCLC, 45.9%; in the experiment on 786-0 renal it was 58.4%; in the experiment on DU-145 prostate, 76.1%; in the experiment with K-562 leukemia it was 7.71% (active); with MALME-3M melanoma, 42.3%. Moreover, the growth is 69.4% in the experiment on MDA-MB-231 breast; 46.3% in the experiment with RXF 393 renal; 67.9% with SF-268 CNS; 63.6% in the experiment on SF-295 CNS; 57.7% in the experiment on SF-539 CNS; 40.8% with UACC-257 melanoma. Besides, the growth in the experiment with M14 melanoma is 49.8%.
Regarding `C=C1c2c(C)nn(-c3ccc(S(N)(=O)=O)cc3)c2N(C)C23CC1C1(C)c4c(C)nn(-c5ccc(S(N)(=O)=O)cc5)c4N(C)C(C)(CC12)C3` (centres undefined), the growth with NCI-H23 lung was 51.4%; in the experiment with NCI-H226 lung it was 40.7%; in the experiment on NCI-H322M lung, 75.7%; in the experiment on HOP-62 NSCLC, 48.2%; in the experiment on NCI-H460 lung, 12.4%; with HOP-92 NSCLC, 50.1%. Moreover, the growth in the experiment on NCI-H522 lung was 44%; in the experiment with A549/ATCC NSCLC, 17.6%; in the experiment on 786-0 renal, 41.9%; with DU-145 prostate it was 43.6%; in the experiment with K-562 leukemia, 29.9%; in the experiment on MALME-3M melanoma, 61.6%. Further, the growth in the experiment with MDA-MB-231 breast was 39.6%; in the experiment on RXF 393 renal it was 33.3%; in the experiment on SF-268 CNS it was 42.2%; with SF-295 CNS, 30.1%; with SF-539 CNS, 57.1%; in the experiment with UACC-257 melanoma it was 49%. The growth in the experiment on M14 melanoma was 20.6%.
With `Cc1ccc(Nc2ccc(Nc3ccc(C)cc3S(=O)(=O)O)c3c2C(=O)c2ccccc2C3=O)c(S(=O)(=O)O)c1`, the growth in the experiment with NCI-H23 lung is 97.2%; in the experiment on NCI-H226 lung it was 96.9%; with NCI-H322M lung, 90%; in the experiment with HOP-62 NSCLC, 107%; with NCI-H460 lung, 102%; in the experiment on HOP-92 NSCLC, 99%. The growth is 93.3% in the experiment on NCI-H522 lung; 112% in the experiment on A549/ATCC NSCLC; 111% in the experiment on 786-0 renal; 102% in the experiment on DU-145 prostate; 100% in the experiment with K-562 leukemia; 101% in the experiment on MALME-3M melanoma. Also, the growth is 95.6% with MDA-MB-231 breast; 107% with RXF 393 renal; 103% with SF-268 CNS; 101% in the experiment on SF-295 CNS; 102% with SF-539 CNS; 112% in the experiment on UACC-257 melanoma. Also, the growth in the experiment with M14 melanoma was 88%.
